Common to all, as to assay: NCI-60 one-dose screen, 48 h (100 = growth as untreated, 0 = no growth, -100 = all killed)
The subject of one experiment is K-562 leukemia. The following applies: 10 µM unless noted.
For a further experiment, the system named is MALME-3M melanoma. As to conditions: 10 µM unless noted.
Another experiment deals with RXF 393 renal. The following applies: 10 µM unless noted.
A further experiment relates to SF-295 CNS. As to conditions: 10 µM unless noted.
A further experiment concerns UACC-257 melanoma. The following applies: 10 µM unless noted.
The subject of another experiment is HCT-15 colon. The following applies: 10 µM.
The next experiment has as its system UACC-62 melanoma. The following applies: 10 µM unless noted.
For the next experiment, the system named is LOX IMVI melanoma. The following applies: 10 µM unless noted.
The next experiment deals with TK-10 renal. As to conditions: 10 µM unless noted.
The subject of a further experiment is ACHN renal. The following applies: 10 µM unless noted.
A further experiment relates to A498 renal. As to conditions: 10 µM unless noted.
The test system of a further experiment is HL-60(TB) leukemia. As to conditions: 10 µM unless noted.
The test system of another experiment is MOLT-4 leukemia. The following applies: 10 µM.
Another experiment concerns OVCAR-8 ovarian. As to conditions: 10 µM unless noted.
A further experiment relates to NCI/ADR-RES ovarian. The following applies: 10 µM unless noted.
For a further experiment, the system named is T-47D breast. The following applies: 10 µM unless noted.
The next experiment concerns BT-549 breast. The following applies: 10 µM.
The next experiment deals with HCC-2998 colon. The following applies: 10 µM unless noted.
For another experiment, the system named is SK-MEL-2 melanoma. As to conditions: 10 µM unless noted.
For a further experiment, the system named is OVCAR-4 ovarian. As to conditions: 10 µM unless noted.

Compounds without any hit were thinned out: in the full panel of roughly 83,000, 20% have a hit.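 Each cell line was grown in a 96-well plate and treated with one concentration of compound for 48 hours. Values below 10 were considered active.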 A number with no mark means an inactive call. Calls of active or inactive are those of the source.

We go through three molecules from PubChem BioAssay (NCI).

Take `O=C(c1cccs1)C1NO[N+]([O-])=C1c1cccs1` (stereo unspecified): the growth in the experiment on K-562 leukemia was 37.4%; in the experiment on MALME-3M melanoma, -55.3% (active); in the experiment on RXF 393 renal, -25.1% (active); with SF-295 CNS it was 107%; in the experiment on UACC-257 melanoma it was 46.2%; in the experiment on HCT-15 colon, 64.9%. In addition, the growth with UACC-62 melanoma was 88.7%; in the experiment on LOX IMVI melanoma, -100% (active); with TK-10 renal it was -46.8% (active); in the experiment on ACHN renal it was 22.8%; in the experiment with A498 renal, 113%; with HL-60(TB) leukemia it was 9.45% (active). The growth in the experiment with MOLT-4 leukemia was 38.5%; in the experiment with OVCAR-8 ovarian it was 24.5%; with NCI/ADR-RES ovarian, 47.5%; in the experiment with T-47D breast, 26.3%; in the experiment with BT-549 breast it was 88.7%; in the experiment with HCC-2998 colon, 96.5%.

Turning to `O=C1NC(=O)C(CN2C(=O)C3(c4ccccc42)[C@H](Cl)C(=O)N3c2ccccc2)C(=O)N1` (stereo partly specified), the growth in the experiment with K-562 leukemia was 65.5%; with MALME-3M melanoma it was 95.4%; in the experiment with RXF 393 renal it was 65.5%; in the experiment with SF-295 CNS, 91.5%; in the experiment with HCT-15 colon, 94.7%; in the experiment on LOX IMVI melanoma, 50.2%. In addition, the growth is 76.6% in the experiment on SK-MEL-2 melanoma; 121% with TK-10 renal; 88.7% with ACHN renal; 105% in the experiment on A498 renal; 85.4% in the experiment with HL-60(TB) leukemia; 62.5% with MOLT-4 leukemia. In addition, the growth with OVCAR-8 ovarian was 92.3%; in the experiment on OVCAR-4 ovarian, 97.6%; with NCI/ADR-RES ovarian, 86.7%; with T-47D breast it was 38.1%; in the experiment on BT-549 breast it was 72.3%; with HCC-2998 colon, 83.9%.

Consider `O=[As]c1ccc(C(=O)c2ccc(Oc3ccccc3)cc2)cc1` (stereo unspecified), for which the growth is -17.8% (active) with K-562 leukemia; -66.2% (active) in the experiment on MALME-3M melanoma; -100% (active) in the experiment with RXF 393 renal; -65.1% (active) with SF-295 CNS; -99.4% (active) in the experiment with UACC-257 melanoma; -78.3% (active) with HCT-15 colon. Further, the growth is -98.1% (active) in the experiment with UACC-62 melanoma; -91.2% (active) in the experiment with LOX IMVI melanoma; -95.2% (active) in the experiment with SK-MEL-2 melanoma; -98.8% (active) with TK-10 renal; -100% (active) in the experiment with ACHN renal; -97.7% (active) with A498 renal. Besides, the growth is -23.4% (active) in the experiment on HL-60(TB) leukemia; -25.2% (active) in the experiment on MOLT-4 leukemia; -97.3% (active) in the experiment with OVCAR-8 ovarian; -91.2% (active) in the experiment on OVCAR-4 ovarian; -52.4% (active) in the experiment on NCI/ADR-RES ovarian; -47.2% (active) in the experiment on T-47D breast. Moreover, the growth is -98.8% (active) in the experiment on BT-549 breast and -93.9% (active) with HCC-2998 colon.
